Inconclusive results are not listed. Calls of active or inactive are those of the source. The call rests on the fitted dose curve; in most records, active means well fitted curve in the direction sought with a large enough effect in the signal ratio, with a control signal flat (not every such curve was filed as active); inconclusive means small, poorly fitted or top-dose-only effect, or effect the other way, or a change in a side signal; inactive means no such curve, though single readings can be large or run the other way; the % refers to the signal ratio.
What follows are compounds tested against Tyrosine-protein phosphatase non-receptor type substrate 1 (Homo sapiens) + Leukocyte surface antigen CD47 (Homo sapiens) (UniProt P78324+Q08722) (assay: CD47-SIRPalpha protein protein interaction - LANCE assay qHTS validation (AID 1347057)). Details: Recombinant CD47-His / biotin-SIRPalpha, TR-FRET ratio; series mostly up to 38.3 µM.
Tyrosine-protein phosphatase non-receptor type substrate 1 (Homo sapiens) + Leukocyte surface antigen CD47 (Homo sapiens), sequence (P78324 whole entry, looked up, the tested form may be a part): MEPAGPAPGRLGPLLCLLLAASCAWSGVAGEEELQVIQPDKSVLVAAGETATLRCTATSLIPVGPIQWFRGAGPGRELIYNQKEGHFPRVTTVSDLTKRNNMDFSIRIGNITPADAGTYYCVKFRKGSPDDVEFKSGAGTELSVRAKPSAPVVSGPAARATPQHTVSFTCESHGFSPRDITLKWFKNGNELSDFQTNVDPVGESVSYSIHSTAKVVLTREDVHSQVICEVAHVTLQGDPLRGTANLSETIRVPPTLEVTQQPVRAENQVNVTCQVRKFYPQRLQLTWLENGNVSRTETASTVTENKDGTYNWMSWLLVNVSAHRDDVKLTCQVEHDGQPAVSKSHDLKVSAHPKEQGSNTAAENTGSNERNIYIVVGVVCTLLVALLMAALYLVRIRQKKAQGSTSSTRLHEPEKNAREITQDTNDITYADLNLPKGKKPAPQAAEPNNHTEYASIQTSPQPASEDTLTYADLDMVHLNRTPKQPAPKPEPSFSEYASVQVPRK
Tyrosine-protein phosphatase non-receptor type substrate 1 (Homo sapiens) + Leukocyte surface antigen CD47 (Homo sapiens), sequence (Q08722 whole entry, looked up, the tested form may be a part): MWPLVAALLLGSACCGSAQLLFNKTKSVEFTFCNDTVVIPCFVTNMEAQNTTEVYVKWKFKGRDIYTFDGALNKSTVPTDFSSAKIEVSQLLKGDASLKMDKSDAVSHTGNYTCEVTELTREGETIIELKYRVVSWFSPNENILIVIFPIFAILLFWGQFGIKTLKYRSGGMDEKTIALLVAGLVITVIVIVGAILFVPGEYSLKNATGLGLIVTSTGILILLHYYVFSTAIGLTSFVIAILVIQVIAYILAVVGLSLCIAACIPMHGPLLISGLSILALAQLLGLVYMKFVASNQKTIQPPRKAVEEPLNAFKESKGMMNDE
Excerpt: SIRPalpha is a myeloid cell expressed immunomodulatory receptor that binds the tumor expressed immune checkpoint CD47. Therapeutic disruption of this interaction leads to immune-mediated tumor rejection. This assay was used to quantitate CD47-SIRPalpha binding biochemically and evaluate chemical libraries for novel CD47-SIRPalpha inhibitors. To recapitulate the biological interaction of CD47 and SIRPalpha, we designed expression constructs to produce their recombinant, soluble, extracellular interaction domains. CD47 was produced with an N-terminal 6His tag. SIRPalpha was produced with an N-terminal Avi-Tag for site-specific biotin incorporation. The CD47-SIRPalpha interaction was measured by TR-FRET using affinity tag linked reagents (anti-6His-Eu donor and streptavidin-APC acceptor). SIRPalpha without biotin incorporation was used as a positive control inhibitor.
PROTOCOL TABLE (as described by Miller, T. et al. 2019)
SEQUENCE No. (e.g., 1, 2, 3, etc.); […] (e.g., Cells, Incubation, Reagent, etc.); VALUE and DESCRIPTION.
1a. Reagent. 3 uL CD47-His (12.5 nM) and Anti-His Eu Donor reagent (3 nM) added to respective wells in Assay buffer; white/solid bottom high base, med bind 1536-well plates (Greiner 789075)
1b. Reagent. 2 uL Assay buffer negative control for background fluorescence
2. Reagent. 23 nL library compounds (7-pt, 1:4 intraplate titration series) or DMSO control transferred by Pin Tool
3. Centrifuge. Centrifuge plate for 30 s at 1000 RPM
4. Incubation.#Incubate reagents at room temperature for 30 min, protected from light
5. Reagent. 2 uL SIRPalpha-biotin (100 nM) in Assay buffer
6. Incubation.#Incubate reagents at room temperature for 30 min, protected from light
7. Reagent. 1 uL SAV-APC (26 nM) acceptor reagent added to respective wells
8. Centrifuge. Centrifuge plate for 30 s at 1000 RPM
9. Incubation. Incubate reagents at room temperature for 30 min, protected from light
10. Detector. Measure Top TR-FRET on EnVision (Eu/APC filter set); calculate ratio Ch1/Ch2
1. Assay buffer composition.#Phosphate buffered saline (PBS; 10 mM Phosphate, 137 mM NaCl, and 2.7 mM KCl; pH 7.4), 0.05% IGEPAL CA-630
2. 23nL of […] library compounds (7 plates) or DMSO vehicle control transferred to 9 Greiner white/solid bottom high base, TC plates in 7 interplate 1:5 titrations (see Yasgar, A. et al. 2008) with Pintool. Two of the 9 plates are DMSO-only in compound field at beginning and end of compound library-treated plates.
10. Detector settings#Mirror = LANCE/DELFIA Dual Enh; Ex. Filter = UV2[TRF] 320; Em. Filter = APC 665; 2nd Em. Filter = Europium 615; Measurement h = 6.5; Ex. light (%) = 100; Delay = 60 us; Window t = 100 us; No. Seq. windows = 1; Time between flashes = 2000us; No. of flashes = 100; No. of flashes for 2nd detector = 100; Calculation: "Ratio Ch1/Ch2"
With `CC(=O)[C@H]1CCC2C3CC[C@H]4C[C@H](O)CC[C@]4(C)C3CC[C@@]21C` (stereo not given in full) the outcome was “inactive”.
In the case of `C[N+](C)(C)CC(=O)O`, the outcome is reported as “inactive”.
`C[C@]12CCC3C(CC[C@H]4C[C@H](O)CC[C@]34C)C1CC[C@@H]2C(=O)CO` (stereo not given in full) was tested, and the outcome was “inactive”.
In the case of `CN1C2CCC1CC(OC(=O)c1cc(Cl)cc(Cl)c1)C2` (stereo not given), the outcome is reported as “inactive”.
For `Cn1cnc(CCN)c1`, the outcome was “inactive”.
In the case of `CS(=N)(=O)CC[C@H](N)C(=O)O` (stereo not given in full), the outcome is reported as “inactive”.
For `NC1CC1c1ccccc1` (stereo not given), the outcome was “inactive”.
With `C[C@@H](N)Cc1cnc[nH]1` the outcome was “inactive”.
`NC(CCP(=O)(O)O)C(=O)O` (stereo not given) was tested, and the outcome was “inactive”.
With `C[C@@H]1O[C@H](C[N+](C)(C)C)C[C@H]1O` the outcome was “inactive”.
`NC(=O)CN1CC(O)CC1=O` (stereo not given) was tested, and the outcome was “inactive”.
`O=C(O)Cc1cnc[nH]1` was tested, and the outcome was “inactive”.
In the case of `O=C(O)CC[N+](=O)[O-]`, the outcome is reported as “inactive”.
In the case of `C=CCN1CC[C@]23CCCCC2[C@H]1Cc1ccc(O)cc13` (stereo not given in full), the outcome is reported as “inactive”.
With `CN[C@@H]1C[C@@H](c2ccc(Cl)c(Cl)c2)c2ccccc21` the outcome was “inactive”.
With `CCCN(CCC)C1CCc2ccc(O)cc2C1` (stereo not given) the outcome was “inactive”.
In the case of `CNCCc1ccc(O)c(O)c1`, the outcome is reported as “inactive”.
`CC[C@@]1(O)C(=O)OCc2c1cc1n(c2=O)Cc2cc3ccccc3nc2-1` was tested, and the outcome was “inactive”.
With `O=C(O)[C@@H]1CCN1` the outcome was “inactive”.
For `S=C(NC1CCCCC1)N1CCC(c2cnc[nH]2)CC1`, the outcome was “inactive”.
In the case of `NCCc1c[nH]c2ccc(O)cc12`, the outcome is reported as “inactive”.
In the case of `Clc1cnc(Oc2ccc(Oc3ncc(Cl)cc3Cl)cc2)c(Cl)c1`, the outcome is reported as “inactive”.
With `CC(=O)NCCc1c[nH]c2ccccc12` the outcome was “inactive”.
In the case of `NC(N)=NOCCC(N)C(=O)O` (stereo not given), the outcome is reported as “inactive”.
In the case of `C[N+]1(C)C2CCC1CC(OC(=O)C(CO)c1ccccc1)C2` (stereo not given), the outcome is reported as “inactive”.
For `O=C1CCCN1CC#CCN1CCCC1`, the outcome was “inactive”.
For `c1ccc2sc(C3(N4CCCCC4)CCCCC3)cc2c1`, the outcome was “inactive”.
`O=C(Cc1ccc(Cl)c(Cl)c1)N1CCCCC1CN1CCCC1` (stereo not given) was tested, and the outcome was “inactive”.
With `NC1CCc2cc(O)c(O)cc2C1` (stereo not given) the outcome was “inactive”.
In the case of `O=C(N[C@H]1CN2CCC1CC2)c1ccc(Cl)cc1`, the outcome is reported as “inactive”.
In the case of `CC(Cc1ccc(O)cc1)NCC(O)c1cc(O)cc(O)c1` (stereo not given), the outcome is reported as “inactive”.
`C[C@]12N[C@H](Cc3ccccc31)c1ccccc12` was tested, and the outcome was “inactive”.
`Oc1ccc2c3c1O[C@H]1c4[nH]c5c(c4C[C@@]4(O)[C@@H](C2)N(CC2CC2)CC[C@]314)C[C@@]1(O)[C@H]2Cc3ccc(O)c4c3[C@@]1(CCN2CC1CC1)[C@H]5O4` was tested, and the outcome was “inactive”.
For `COC(=O)[C@@H](N)CCCN=C(N)N[N+](=O)[O-]`, the outcome was “inactive”.
For `COc1ccc2c(c[n+](C)c3c4cc5c(cc4ccc23)OCO5)c1OC`, the outcome was “inactive”.
With `CC(C)Oc1cccnc1N(C)C1CCN(Cc2ccccc2)CC1` the outcome was “inactive”.
For `c1ccc(CCCN2CCN(CCOC(c3ccccc3)c3ccccc3)CC2)cc1`, the outcome was “inactive”.
In the case of `CNCCc1c[nH]c2ccc(O)cc12`, the outcome is reported as “inactive”.
For `CC[C@@H](C(N)=O)N1CCCC1=O`, the outcome was “inactive”.
`C#CCOC(=O)C1=CCCN(C)C1` was tested, and the outcome was “inactive”.
